From PubChem
Only some compounds are listed: those with a hit (about 1.8% of all), similar ones and a draw of the others.
PAX8 reporter: inhibitors of PAX8-driven TPO luciferase reporter, primary screen, RMG-I cells, single concentration; SteadyGlo, 24 h; inhibition, % at 12.6 µM; actives 1.2% (n = 360,000); AID 652154, 2013;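 active means mean replicate inhibition at least 60% with every replicate also reaching 60%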;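 further: luciferase light reporting Pax8 driven TPO promoter activity; plate controls were median of neutral control wells for no effect and mitoxantrone controls for full effect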
F508del corr: F508del CFTR correction, initial screen, CFBE line, single point; CFBE cells, YFP halide quenching; stimulated with forskolin plus potentiator P3; % fluorescence drop versus neutral controls; activity (quench increase), % at 7.58 µM; actives 0.36% (n = 350,000); AID 720511, 2013;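 active means mean added fluorescence quench of at least 8% versus neutral control, with both replicates also reaching 8%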;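 further: cells transiently co-express mutant CFTR-F508del with the halide-sensitive YFP; corrector assay measuring rescue of mutant channel to the surface after 24 h compound exposure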
LGR2 inh: inhibitors of bursicon-induced LGR2 CRE-luciferase signal, primary screen, cell-based, HEK293, CRE-luciferase reporter, bursicon stimulation. bursicon-stimulated, 4 h. inhibition, % at 9.99 µM. actives 0.35% (n = 380,000). Drosophila bursicon receptor LGR2 (rickets);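 active means drop in luminescence signal, shown as inhibition above about 50% in the replicate tests, limit read from the data, passing the limit was not always enough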;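 further: agonist challenge used bursicon conditioned medium at about half maximal strength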
EWS-Fli inh: EWS/Fli-driven NR0B1 reporter inhibitors, primary screen, A673 cells, NR0B1 luciferase, luminescence, MLPCN library; inhibition, % at 12.6 µM; viability-normalised; AID 651661, 2012; actives 0.67% (n = 350,000);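 active means mean inhibition of at least 50% after viability correction, with every replicate also passing that limit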;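 further: firefly luciferase signal divided by Alamar Blue viability fluorescence both relative to DMSO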
An asterisk follows results filed as active; ? = inconclusive; · = not tested or not shown; ! = not active in a repeat.

SMILES | PAX8 reporter | F508del corr | LGR2 inh | EWS-Fli inh
COCCN(CC(=O)NC1CCCCC1)C(=O)/C=C/C(=O)c1ccc(OC)cc1O | 91* | -3 | ? | 39
CC1=CSC2=NC(=O)/C(=C\c3cccn3-c3ccccc3)C(=N)N12 | 9 | · | 13 | ·
O=[N+]([O-])c1ccc(O)c(/C=N/Nc2ccccn2)c1 | 71* | · | 24 | 20
CCCOc1ccc(/C=N/NC(=S)Nc2ccccc2[N+](=O)[O-])c(O)c1 | 94* | · | 83* | ·
C[C@H](CO)N1C[C@H](C)[C@H](CN(C)Cc2ccc(C(F)(F)F)cc2)OCc2ccccc2-c2ccccc2C1=O | 21 | -6 | -9 | 1
N#CC1=C(N)N2C(=C(C#N)C1c1ccc(Br)cc1)Nc1ccccc12 (configuration not stated) | 98* | 3 | 49 | 19
CCN1CCN(C2=C(NS(=O)(=O)c3ccc(NC(C)=O)cc3)C(=O)c3ccccc3C2=O)CC1 | 21 | -1 | 14 | -4
O=C(NCc1ccncn1)[C@H]1[C@H](CO)[C@H]2Cn3c(ccc(-c4ccncc4)c3=O)[C@H]2N1CC1CC1 | · | 0 | -8 | 0
COc1ccccc1NC1=Nc2cccc3cccc1c23 | 91* | 2 | -12 | -12
COc1ccccc1S(=O)(=O)N(C)C[C@H]1Oc2cc(C#CCC(C)C)ccc2S(=O)(=O)N([C@@H](C)CO)C[C@@H]1C | · | 0 | 30 | 16
C[C@@H]1CCCCO[C@H](CN(C)C(=O)C2CCCCC2)[C@@H](C)CN([C@@H](C)CO)C(=O)c2cc(NC(=O)Nc3ccc(F)cc3)ccc2O1 | 104* | 2 | 0 | 14
CN(C)c1ccc(/C=C/c2ccc3ccccc3[n+]2C)cc1 | -4 | · | 12 | ·
Oc1cc(NCc2ccc(Cl)cc2)cc2cccnc12 | -2 | 2 | -5 | 3
Cc1ccc2c(CC(=O)NNC(=O)c3ccccc3)coc2c1 | 11 | · | 0 | -1
O=C(Nc1ccc(NC(=O)c2ccco2)nc1)c1ccco1 | -7 | 1 | 60* | 40
COc1cccc2c1C(=O)c1c(O)c3c(c(O)c1C2=O)CC(O)(C(=O)CO)CC3OC1CC(N(C)C)C(O)C(C)O1 (configuration not stated) | 112* | 25* | · | 64*
CC(C)NC(=O)Nc1cccc2c1O[C@@H](CN(C)Cc1ccc(Oc3ccccc3)cc1)[C@H](C)CN([C@H](C)CO)C2=O | 31 | 1 | 14 | 6
Cc1ccc(C(=O)COC(=O)c2cc(C)no2)c(C)c1 | -3 | 1 | -3 | 1
Oc1ccc(CNc2ccccc2F)c2cccnc12 | 87* | -2 | 36 | -2
CCCC#Cc1ccc([C@H]2[C@@H](CO)N3CCCCN(S(=O)(=O)c4ccccc4C)C[C@@H]23)cc1 | 1 | 1 | -4 | -5
C[C@@H]1CN([C@@H](C)CO)C(=O)Cc2cc(NC(=O)Nc3ccccc3)ccc2O[C@H]1CN(C)Cc1ccc(Oc2ccccc2)cc1 | 82* | 0 | 7 | 23
O=C(Nc1cccc(F)c1)N1CCCCN2[C@H](CO)[C@H](c3ccc(C#Cc4ccccc4)cc3)[C@@H]2C1 | -41 | 6 | 16 | 6
CC[C@H](C)[C@@H](CN[C@H](C)CNC)NCCC(c1ccccc1)c1ccccc1 | 75* | 1 | 7 | 17
COc1ccccc1C(=O)Nc1ccc2c(c1)nc(CCNC(=O)c1ccco1)n2C | -24 | 10* | -22 | 4
CC(=O)c1ccc(-c2cnc3c(NC=O)cc(-c4ccc(C(=O)NC5CC5)cc4)cn23)cc1 | 45 | -1 | 14 | 4
SMILES | PAX8 reporter | F508del corr | LGR2 inh | EWS-Fli inh
COc1ccc(NC(=O)C(=O)NCC2CCCN2S(=O)(=O)c2cc(C)ccc2C)cc1 (configuration not stated) | 34 | 8 | 10 | 57*
O=C(COc1ccccc1)NNC(=S)NC(=O)c1ccccc1 | 0 | 0 | -46 | 12
O=c1nc(N/N=C/C=C/c2ccccc2)cn[nH]1 | -33 | 0 | 67* | 22
O=C1C(N2CCOCC2)=C(n2nnc3ccccc32)C(=O)c2ccccc21 | 83* | · | · | ·
Cc1[nH]c(C)c(C(=O)/C=C/c2ccc([N+](=O)[O-])cc2)c1C | 2 | 3 | · | 63*
C[C@H](NC(=O)C1CCN(S(=O)(=O)c2ccccc2)CC1)C(=O)NCc1ccc(Cl)c(Cl)c1 | 2 | -1 | -5 | 7
CC(C)CC1C(C#N)=C(N)OC2=C1C(=O)CC(c1ccccc1)C2 (configuration not stated) | 2 | 0 | -16 | 11
O=C1C(C=Nc2ccccc2O)=C(O)c2ccccc21 | · | 0 | 65* | -66
COc1ccccc1C#Cc1ccc2c(c1)O[C@@H](CN(C)Cc1ccncc1)[C@@H](C)CN([C@H](C)CO)S2(=O)=O | 4 | 6 | 10 | 22
C[C@H]1CCCCO[C@H](CN(C)C(=O)Nc2ccc(C(F)(F)F)cc2)[C@@H](C)CN([C@@H](C)CO)C(=O)c2cc(NC(=O)Nc3ccc(F)cc3)ccc2O1 | 84* | 8.0* | 19 | -11
Cc1nc(SCC(=O)Nc2nc3ccccc3s2)c(C#N)c(C)c1C | 108* | 6 | 93* | 87*
COc1ccc2c(c1)c1c(n2C)[C@@H]2CC=C(CO)[C@@H](C1)N2C | 10 | -1 | -1 | -6
Cc1noc(C)c1S(=O)(=O)N(C)C[C@H]1Oc2c(NS(=O)(=O)c3cn(C)cn3)cccc2C(=O)N([C@@H](C)CO)C[C@H]1C | · | -1 | 4 | 1
Cc1ccccc1NC(=O)c1nc(S(C)(=O)=O)ncc1Cl | 18 | -5 | 5 | 74*
CCN(CC(=O)Nc1ccccc1OC)C(=O)/C=C/c1cccs1 | -14 | 2 | -6 | -3
CN(NS(=O)(=O)c1ccccc1)C(=O)c1ccccc1 | -7 | 4 | 4 | 3
C[C@@H]1CN([C@H](C)CO)C(=O)Cc2cc(NS(C)(=O)=O)ccc2O[C@@H]1CN(C)S(C)(=O)=O | · | -1 | -20 | 0
COc1ccc2c(c1)C(C)=CC(C)(C)N2S(=O)(=O)c1ccc(Br)cc1 | 88* | -1 | -22 | 50
C[C@H]1CCCCO[C@H](CN(C)S(=O)(=O)c2ccc(Cl)cc2)[C@@H](C)CN([C@@H](C)CO)C(=O)c2cc(NS(=O)(=O)c3cccs3)ccc2O1 | 68* | -2 | 4 | 26
O=C(COC(=O)c1ccc(Br)o1)Nc1ccc2c(c1)OCCO2 | -29 | 1 | -10 | -5
COc1ccc(/C=C/C(=O)c2cc(F)ccc2OC(=O)c2ccccc2C)cc1OC | 91* | · | 32 | ?
CC(=O)Nc1ccc(NC(=O)COC(=O)C2(c3ccc(Cl)cc3)CCCC2)cc1 | 11 | · | 18 | ·
COc1ccc(-c2nnc(-c3ccccc3)o2)cc1OC | -205 | 1 | -60 | -107
CCOC(=O)COc1ccc(/C=C/[N+](=O)[O-])c(OCC(=O)OCC)c1 | · | · | 12 | ·
C[C@H]1CN([C@@H](C)CO)C(=O)c2cc(-c3ccc(F)cc3)cnc2O[C@H]1CN(C)C(=O)Cc1ccccc1 | · | -1 | -3 | -9
